# This excerpt belongs to a sample that is enriched for hits.
# Giardia FBPA inh: blocks Giardia fructose-bisphosphate aldolase activity | purified Giardia FBPA | actives 0.71% (n = 290,000) | Potency, µM (titrated, usually from 59.6 µM), inactives show at the top dose activity, negative = inhibition, usual class: inhibitors; also: potency is read from the fitted curve at half-maximal effect; % is scaled to controls: 0 for no effect and ±100 for the full control effect; nearly all actives have a fitted effect of over 55% in size
# Target sequence (A8B2U2 whole entry, looked up): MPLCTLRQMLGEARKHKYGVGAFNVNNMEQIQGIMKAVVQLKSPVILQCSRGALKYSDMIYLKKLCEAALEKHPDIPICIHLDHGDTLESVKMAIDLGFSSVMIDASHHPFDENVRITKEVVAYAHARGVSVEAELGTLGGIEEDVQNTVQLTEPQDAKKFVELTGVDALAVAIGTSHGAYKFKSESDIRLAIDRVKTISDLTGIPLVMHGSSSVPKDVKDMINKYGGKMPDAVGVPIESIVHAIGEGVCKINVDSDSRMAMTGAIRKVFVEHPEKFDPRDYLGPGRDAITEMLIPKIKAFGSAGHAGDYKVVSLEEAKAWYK
#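 40 nM FBPA preincubated 10 min at RT with compound (up to 57.5 uM final), then substrate plus GAPDH/TPI/NAD/arsenate coupling and diaphorase/resazurin added. Fluorescence read after 20 min at RT, 525/598 nm.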
# LmPK inh: blocks Leishmania mexicana pyruvate kinase activity. Potency, µM (series often up to 57.5 µM), for the others: at the highest dose activity change, negative = inhibition, hits mostly inhibitors. Q27686. AID 1721. purified LmPK, Kinase-Glo ATP luminescence, 1 h. actives 0.37% (n = 290,000); also: potency is read from the fitted curve at half-maximal effect; % is scaled to controls: 0 for no effect and ±100 for the full control effect
#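 qHTS format; LmPK 0.1 nM; substrates PEP 0.5 mM and ADP 0.1 mM. One-hour room-temperature incubation, then coupled luciferase luminescence; 0.5 nM enzyme wells mark activation.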
# RE007 growth inh: less growth of the S. pombe RE007 Vpr strain; AID 651644; Potency, µM (series often up to 92.2 µM), for the others: at the top dose activity change, negative = less growth, usual class: inhibitors; actives 0.21% (n = 360,000); S. pombe RE007 Vpr strain, BacTiter-Glo ATP luminescence, 24 h; active = well fitted falling curve with a large enough effect; inconclusive = small, poorly fitted or top-dose-only effect; inactive = no such curve, though single readings can be large or run the other way; also: potency is read from the fitted curve at half-maximal effect; % is scaled to controls: 0 for no effect and ±100 for the full control effect; nearly all actives have a fitted effect of over 50% in size
#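 Fission yeast strain RE007, carrying one chromosomally integrated HIV-1 vpr copy, was seeded at OD 0.01 in PMG+AL medium with 23 nL pinned compound. After 24 h at 30 °C and 99% humidity, viability was read by BacTiter-Glo luminescence.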
# Shiga toxin inh: blocks Shiga toxin action in Vero cells. Vero cells, Shiga toxin protein synthesis inhibition reporter. inhibition, % at 38.7 µM. actives 9.2% (n = 290,000). AID 2315; in the data active = inhibition mostly above about 28%, no sharp cut-off; inactive = mostly below about 43%; also: 0% is about no effect
# Cycloheximide cs: counter-screen for Shiga toxin inhibitors: cycloheximide protein synthesis inhibition; actives 12% (n = 300,000); cell reporter, cycloheximide protein synthesis inhibition counterscreen; max response, %; in the data active = max response mostly above about 13%, no sharp cut-off; inactive = mostly below about 14%; also: read at 38.3 µM for the half of the compounds with a filed dose; 0% is about no effect
# Tb PYK inh: inhibitors of Trypanosoma brucei pyruvate kinase; TbPYK enzyme, Kinase-Glo Plus ATP luminescence, 45 min; Potency, µM (doses to about 76.8 µM), for the others: at the highest dose activity, negative = inhibition, hits mostly inhibitors; actives 0.12% (n = 410,000); AID 624173; also: potency is read from the fitted curve at half-maximal effect; % is scaled to controls: 0 for no effect and ±100 for the full control effect; nearly all actives have a fitted effect of over 50% in size
#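 Screened from lowest to highest concentration, compounds were pinned into TbPYK/substrate mixtures, and ADP (130 uM final) was added. Plates sat at room temperature for 45 min prior to Kinase-Glo Plus detection by luminescence.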
# The depositor's hits bear a star; ? = inconclusive; / = no result given; + = active, no number. Unless noted, calls follow the shape of the dose curve; as a rule, active = well fitted curve in the direction sought with a large enough effect; inconclusive = small, poorly fitted or top-dose-only effect, or another doubt; inactive = no such curve, though single readings can be large; an effect the other way counts as inactive or inconclusive.
SMILES,Giardia FBPA inh,LmPK inh,RE007 growth inh,Shiga toxin inh,Cycloheximide cs,Tb PYK inh
CC(=O)c1ccc(N2CCN(C(=O)C(=O)c3c(C)[nH]c4ccccc34)CC2)cc1,10%,3%,-4%,16,15*,-11%
COc1ccc(Nc2nc(N)nc(C(F)(F)F)n2)c(OC)c1,4%,3%,-4%,46,25*,-1%
O=C(Nc1nc(COc2ccccc2)cs1)c1ccccc1F,-3%,1%,-4%,14*,24,-18%
COc1ccc(OCCSc2ncccn2)cc1,1%,-20%,-6%,113*,46*,-6%
Cc1cc(C)n(-c2ccc(N3CCOCC3)nn2)n1,-3%,-18%,10%,57*,33*,-9%
NC(=O)[C@@H]1CCCN1,-2%,/,/,-3,-2,/
COc1ccc(CCc2nnc(N)s2)cc1OC,3%,0%,-5%,-5,4,-5%
Cc1ccc(/C(O)=C2/C(=O)C(=O)N(CCN3CCOCC3)C2c2cccs2)cc1 (centres undefined),5%,0%,16%,20,11*,8%
Fc1ccc2c(c1)/C(=N/Nc1ccccn1)CCS2,-9%,2%,?,58*,30*,0%
CC(=O)N1c2ccc(S(=O)(=O)N3CCCC3)cc2CC1C(=O)NCc1ccc(N(C)C)cc1 (centres undefined),/,-7%,-8%,9,-5,5%
Cn1nc(C(=O)N2CCN(c3ccccc3F)CC2)c2c1-c1ccccc1SC2,/,/,/,/,/,-11%
O=[N+]([O-])c1ccccc1N/N=C1\CC2CC=CC12 (centres undefined),-1%,-7%,-1%,108*,31*,5%
COc1ccc2cc3cc(C(=O)NCCN4CCN(Cc5ccccc5)CC4)oc3nc2c1,-19%,2%,6%,-10,-4,2%
O=[N+]([O-])c1ccc(N/N=C/c2ccccc2)c(F)c1,-9%,2%,/,63*,74*,3%
Cc1cc(C)c(C(=O)CSc2nnc(-c3ccccc3Br)o2)cc1C,9%,0%,-4%,6,-3,-5%
CCc1ccc(NC(=O)C(=O)c2ccccc2NC(C)=O)cc1,/,/,17%,/,/,1%
O=C(CCNC(=O)c1ccc(Br)cc1)NCC1COc2ccccc2O1 (centres undefined),-1%,5%,21%,71*,23*,0%
C/C(=N/NS(=O)(=O)c1ccc(C)cc1)c1c(O)c2ccccc2oc1=O,12%,-2%,2%,-1,0,1%
C#C[C@]1(OC(=O)CCCCCC)CC[C@H]2C3CCC4=CC(=O)CC[C@@H]4[C@H]3CC[C@@]21C (some centres undefined),/,/,/,/,/,1%
Cc1cc(C)c2c(CN3CCCCC3)cc(=O)oc2c1,4%,-9%,-12%,7,11*,1%
COc1ccc(-c2nc3scc(CCNS(=O)(=O)c4cccs4)n3n2)cc1,/,/,/,/,/,0%
CC(=O)c1ccc(OCCCC(=O)Nc2ccc3c(c2)OCCO3)cc1,/,/,9%,/,/,4%
COc1ccc(Cl)cc1NC(=O)CN1C(=O)C(C)(C)c2cc(S(=O)(=O)N3CCCCC3)ccc21,/,/,/,/,/,-4%
CCC1CSC(Nc2ccc(C(=O)/C=C/c3cccc(C)c3)cc2)=N1 (centres undefined),0%,-5%,1%,-2,13*,1%
CCOC(=O)c1ccc(-c2ccc(/C=N/NC(=O)Cc3nnc(N)s3)o2)cc1,-3%,2%,-2%,52*,42*,-1%
SMILES,Giardia FBPA inh,LmPK inh,RE007 growth inh,Shiga toxin inh,Cycloheximide cs,Tb PYK inh
CCCc1ccc(C(=O)NNc2ccccc2F)cc1,1%,-1%,30%,77*,20*,-1%
O=C(/C=C/c1ccccc1[N+](=O)[O-])NCCc1ccc(F)cc1,-7%,2%,-1%,69,24*,-6%
COc1ccc(NC(=O)/C(C#N)=C\c2ccc(Br)o2)cc1,0%,4%,2%,25,22*,0%
CC(C)c1ccc(NC(=O)C2CCCN(S(=O)(=O)c3cccc4nsnc34)C2)cc1 (centres undefined),/,/,/,/,/,-1%
CC(C)(C)OC(=O)N1CCC[C@H]1C(=O)N/N=C/c1ccc2nccnc2c1,6%,0%,22%,-4,17,0%
CCCN(CCC)C(=O)c1nn(C)c2c1CSc1ccc(C)cc1-2,/,/,/,/,/,-8%
CCc1ccc2[nH]c(=O)c(CN(CC3CCCO3)C(=S)NCc3ccco3)cc2c1 (centres undefined),-14%,2%,12%,8,22*,-14%
COc1ccc(S(=O)(=O)N(CC(=O)Nc2ccc(F)c(Cl)c2)c2ccc(C)cc2)cc1OC,/,/,/,/,/,-1%
COc1ccc(-c2noc(CCC(=O)Nc3ccc(C)c(C)c3)n2)cc1,1%,0%,-6%,34,15*,1%
O=C1OC(Cc2ccccn2)C(O)=C1C1=NCCCN1 (centres undefined),6%,-4%,-5%,81*,28*,-1%
O=C(O)/C=C(/CC(=O)O)C(=O)O,/,/,/,/,/,-2%
CN(Cc1ccccc1)N=Nc1ccccc1,/,/,12%,/,/,-1%
COc1ccc(OC)c(C2C(C(=O)Nc3ccc(C)cc3C)=C(C)Nc3c(C(=O)Nc4ccc(F)cc4)cnn32)c1 (centres undefined),/,/,/,/,/,-9%
CN(C)c1ccc(NC(=O)Cn2cc3c(n2)CCCC3)cc1,-14%,-1%,1%,72*,56*,-20%
Cc1cc(=O)[nH]c(N/N=C/c2ccccc2Cl)n1,-8%,-6%,25%,-2,1,-14%
O=Cc1cn(-c2ccccc2)nc1-c1ccccc1,5%,-11%,0%,45*,44*,-14%
O=C(NCCc1ccccc1)c1sc2ncccc2c1-n1cccc1,/,/,/,/,/,-3%
CN(C)c1ccc(C(=O)OCC(=O)NC2CCCCCC2)cc1,10%,2%,2%,-11,0,-2%
FC(F)(F)c1ccc(NC2=NCCCS2)cc1,14%,-1%,-21%,43*,30*,-7%
Cc1cccc(-n2cc(-c3ccccc3)c3c(NC(C)C)ncnc32)c1,/,/,/,/,/,-12%
COc1ccccc1NC(=O)CSc1nnc(N)s1,/,/,/,/,/,-3%
CCOC(=O)C1CCCN(c2c(C(=O)c3ccc(C)cc3)cnc3ccc(OCC)cc23)C1 (centres undefined),/,/,/,1,-2,-3%
O=C(Nc1ccccn1)c1ccc2ccccc2c1O,?,-2%,?,66*,40*,-5%
O=C(NCCN1CCCCC1)c1ccc(Cn2c(SCc3cccc(F)c3)nc3cccnc32)cc1,/,/,/,/,/,-3%
CCCCC(=O)N/N=C(C)/C=C/c1ccccc1F,0%,7%,-14%,63*,29*,3%
COC(=O)[C@@]1(Cc2ccc(F)cc2)[C@H]2c3cc(C(=O)N(C)C)n(Cc4cc(F)c(F)c(F)c4)c3C[C@H]2CN1C(=O)c1ccccc1,5%,/,/,/,/,/

# Compound activity as filed in PubChem BioAssay.
